Source: PubChem BioAssay
Rab9 promoter act: qHTS Assay for Rab9 Promoter Activators. Huh7 Rab9 promoter-luciferase reporter, luminescence, 24 h. Potency, µM (highest dose often 9.22 µM), inactives show top-dose activation, negative = inhibition, most hits filed as activators. 320,000 compounds, 2.8% hits. AID 485297, 2010; also: % of control where 0% means no effect; nearly all actives have a fitted effect of over 60% in size
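Huh7 cells stably carrying Rab9 promoter–luciferase reporter, plated 1500 cells/well, compound added after 2 h and incubated 24 h at 37 °C; luciferase luminescence then read after 10 min with detection reagent.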
ELG1 genotoxic: qHTS screen for small molecules that induce genotoxicity in human embryonic kidney (HEK293T) cells expressing luciferase-tagged ELG1; HEK293T ELG1-luciferase reporter, luminescence, 16 h; Potency, µM (highest dose often 46 µM), for inactives: at the top dose activity change, positive = activation, usual class: activators; 330,000 compounds, 1.3% hits; AID 504466, 2011; also: % of control where 0% means no effect; nearly all actives have a fitted effect of over 60% in size
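Step 1: seed 2,000 HEK293T ELG1-luciferase cells per well. Step 2: add compound or DMSO, incubate 16 hr at 37 °C. Step 3: ONE-Glo, 30 min at room temperature, read luminescence.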
ELG1 repair inh: qHTS screen for small molecules that inhibit ELG1-dependent DNA repair in human embryonic kidney (HEK293T) cells expressing luciferase-tagged ELG1; HEK293T ELG1-luciferase reporter, luminescence, 16 h; DNA damage induced by 5-fluorouridine; Potency, µM (doses to about 46.1 µM), inactives show at the top dose activity change, negative = inhibition, usual class: inhibitors; 330,000 compounds, 2.3% hits; AID 504467, 2011; also: % is scaled to controls: 0 for no effect and ±100 for the full control effect; nearly all actives have a fitted effect of over 55% in size
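Reporter activity after DNA damage by 5-fluorouridine is monitored. Compound-treated cells incubate 16 hr at 37 °C, then ONE-Glo is added for 30 min before luminescence reading.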
NPC1 promoter act: qHTS Assay for NPC1 Promoter Activators | Huh7 NPC1 promoter luciferase reporter, 24 h | Potency, µM (titrated, usually from 9.22 µM), inactives show at the top dose activation, hits mostly activators | 320,000 compounds, 2.4% hits | AID 485313, 2010; also: % of control where 0% means no effect; nearly all actives have a fitted effect of over 60% in size
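NPC1 promoter–luciferase Huh7 cells; 24 h compound; luminescence.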
FLuc counter: qHTS profiling assay for firefly luciferase inhibitor/activator using purifed enzyme and Km concentrations of substrates (counterscreen for miR-21 project) | Luciferin 4-monooxygenase (Photinus pyralis), P08659 | purified FLuc, Km substrates, luminescence inhibition | Potency, µM (doses to about 57.5 µM), for inactives: top-dose activity change, negative = inhibition, most hits filed as inhibitors | 360,000 compounds, 6.9% hits | AID 588342, 2011;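 also: plate controls were vehicle for no effect and reference inhibitor for full effect; nearly all actives have a fitted effect of over 55% in size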
Target sequence (P08659 whole entry, looked up): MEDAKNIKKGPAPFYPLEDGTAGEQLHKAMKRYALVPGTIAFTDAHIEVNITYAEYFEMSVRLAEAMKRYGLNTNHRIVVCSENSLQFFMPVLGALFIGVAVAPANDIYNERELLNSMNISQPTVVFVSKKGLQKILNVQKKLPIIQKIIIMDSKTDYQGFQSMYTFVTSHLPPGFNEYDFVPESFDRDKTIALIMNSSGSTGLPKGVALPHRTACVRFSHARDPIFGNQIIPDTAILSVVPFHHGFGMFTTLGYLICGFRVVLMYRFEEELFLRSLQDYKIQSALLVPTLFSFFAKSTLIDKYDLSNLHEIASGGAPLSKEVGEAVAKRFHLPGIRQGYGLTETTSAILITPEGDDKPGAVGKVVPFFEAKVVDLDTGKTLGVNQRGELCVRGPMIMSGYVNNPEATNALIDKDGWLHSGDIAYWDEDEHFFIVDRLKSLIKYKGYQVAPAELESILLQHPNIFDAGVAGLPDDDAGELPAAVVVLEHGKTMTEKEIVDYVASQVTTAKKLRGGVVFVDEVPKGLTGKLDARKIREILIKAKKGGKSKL
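Biochemical qHTS of compounds, final roughly 60 µM downward over six points, against 10 nM purified firefly luciferase using Km concentrations of substrates (10 uM D-luciferin, 10 uM ATP) in Tris acetate pH 7.5 buffer; luminescence output.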
SMN2 splice up: qHTS Assay for Enhancers of SMN2 Splice Variant Expression | HEK293 SMN2-luciferase splicing reporter, luminescence, 30-36 h | Potency, µM (doses to about 46.1 µM), inactives show at the highest dose activity change, positive = activation, usual class: activators | AID 1458, 2008 | 210,000 compounds, 2.8% hits; also: % of control where 0% means no effect; nearly all actives have a fitted effect of over 55% in size
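qHTS luciferase splicing reporter: luminescence rises when SMN2 exon 7 is included in transfected HEK293 cells. Compound exposure lasted 30-36 h at 37C, with 4.5 mM final sodium butyrate as control, followed by a ONE-Glo read.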
Starred values were filed as active, the others as inactive; ? = inconclusive; nt = no result shown; [ ] = dose if it differs, or a comment. A selection: hits, their analogues and other compounds. The true share with any hit is near 9.2%. Calls follow the shape of the dose curve; as a rule, active = well fitted curve in the direction sought with a large enough effect; inconclusive = small, poorly fitted or top-dose-only effect, or another doubt; inactive = no such curve, though single readings can be large; an effect the other way counts as inactive or inconclusive. Potency is read from the fitted curve at half-maximal effect.

SMILES	Rab9 promoter act	ELG1 genotoxic	ELG1 repair inh	NPC1 promoter act	FLuc counter	SMN2 splice up
Nc1c(C(=O)c2ccccc2)oc2ccc([N+](=O)[O-])cc12	3.5µM*	15%	?	3.5µM*	?	nt
CCOc1ccc(-c2nnc3ccc(SCC(=O)N4CCCCC4)nn23)cc1	-5%	-2%	?	4%	0%	-4%
COc1ccc(CN(C(=O)c2snc(C(N)=O)c2N)C(C(=O)NC2CCCC2)c2ccco2)cc1 (stereo unspecified)	-6%	-8%	-5%	-6%	2%	nt
COc1ccc2oc(C(=O)Nc3nnc(C)s3)c(C)c2c1	0.71µM*	3.3µM*	?	?	0.6µM*	nt
COc1ccccc1CC(=O)Nc1ccc2nc(Nc3cccc(C(F)(F)F)c3)cc(C)c2c1	nt	nt	nt	nt	-3%	nt
Cc1ccccc1C(=O)OCc1nnc(-c2ccc(Cl)cc2)o1	21%	8%	?	-1%	19µM*	11%
CSCCC(NS(=O)(=O)c1ccc2c(c1)OCCO2)C(=O)N(C)Cc1ccccc1F (stereo unspecified)	-1%	-11%	16µM*	1%	6%	nt
O=c1[nH]c2ccccc2cc1-c1nnn(-c2ccc(F)cc2)n1	2.5µM*	?	?	3.5µM*	1.9µM*	nt
COC(=O)c1ccc(N2CCS(=O)(=O)CC2)cc1	5%	4%	11%	1%	-6%	2%
CCOC(=O)c1ccc(NC(=O)Cn2c(=O)cc(C(F)(F)F)c3c(C)nn(C)c32)cc1	nt	nt	nt	nt	-15%	nt
O=C(CCn1ccnc1)Nc1nc2ccccc2[nH]1	-1%	0%	8%	7%	5%	16%
COc1cccc(C(=O)COc2cccc(NC(=O)c3ccco3)c2)c1	-3%	-2%	3%	0%	27µM*	nt
COc1ccc(N2CC(C(=O)Nc3nc(-c4ccccc4)c(C(C)=O)s3)CC2=O)c(OC)c1 (stereo unspecified)	-8%	-5%	-6%	-2%	1%	nt
COc1ccc2nc(NC(=O)c3ccco3)sc2c1	0.11µM*	0.58µM*	?	0.32µM*	0.54µM*	nt
CC1(C)Cc2c(sc(N)c2C#N)C(C)(C)N1	-1%	0%	18%	0%	-3%	nt
CCOC(=O)CC(=O)CSc1nc2c(c(C)c1C#N)CCC2	6%	1%	15%	23%	11µM*	-6%
CN(C)/C=N/C(=S)Nc1ccc(Br)cc1F	4µM*	24%	?	?	19µM*	28%
COc1ccc(CC(=O)Nc2cccc(-c3nnc(-c4ccco4)o3)c2)cc1	2%	-8%	?	0%	-8%	-18%
CCCCC(=O)Nc1cccc(NC(=O)c2ccc3c(c2)OCO3)c1	2%	0%	?	3%	19µM*	?
O=C(CCCCl)NC(=S)Nc1ccc(N2CCOCC2)cc1	1.4µM*	?	?	2.8µM*	-13%	nt
Cn1nnc(NC(=O)c2ccccc2F)n1	1%	2%	20%	7%	-2%	-2%
CCCCOCCCN1CC(=O)N2[C@@H](Cc3c([nH]c4ccccc34)C2(C)C)C1=O	-5%[1.84 µM]	-15%	13µM*	-3%	1%	nt
COc1ccc(COC(=O)c2ccc(S(=O)(=O)N3CCC(C)CC3)cc2)cc1	0%	-7%	12%	2%	1%	nt
Cc1nnc(NC(=O)CSc2ccccn2)s1	2%	1%	?	3%	1%	6%
CCOc1ccc(Nc2nc(Cl)nc(NCCO)n2)cc1	-5%	2%	2%	-4%	2%	-6%
SMILES	Rab9 promoter act	ELG1 genotoxic	ELG1 repair inh	NPC1 promoter act	FLuc counter	SMN2 splice up
O=C(c1cc(-c2ccc(Cl)cc2Cl)on1)N1CCN(C(=O)c2ccco2)CC1	3%	0%	?	2%	30µM*	-33%
Cc1ccc(C(=O)Nc2nnn(C)n2)cc1	?	?	?	29%	17µM*	?
COc1ccc(OC)c(N=c2ssnc2Cl)c1	1%	-10%	-12%	-5%	15µM*	-4%
Nc1cc(=O)nc(SCC(=O)Nc2ccccc2)n1CCc1ccccc1	nt	nt	nt	nt	-9%	6%
CC(C)NCC[C@@H](O)c1cc2ccccc2o1	nt	nt	nt	nt	nt	-10%[9.22 µM]
Cc1ccc(NC(=O)c2nc(S(C)(=O)=O)ncc2N(Cc2ccco2)Cc2ccco2)cc1C	nt	nt	nt	nt	-5%	nt
COc1cccc(-c2noc(-c3cccs3)n2)c1	1µM*	1.3µM*	?	?	2.1µM*	13µM*
Fc1ccc(N2CCN(c3cnc4ccccc4n3)CC2)cc1	3.5µM*	?	?	2.8µM*	11µM*	nt
COc1cc(/C=N/N=C(/N)c2nonc2N)cc(Br)c1OCc1cccc(C)c1	-7%	-3%	-4%	-2%	-6%	8%
Cc1ccc(NC(=O)c2cn(-c3cccc(C)n3)cn2)cc1	3.5µM*	?	?	2.8µM*	?	?
CSCCC(NC(=O)c1ccccc1Br)C(=O)NNC(=O)c1ccco1 (stereo unspecified)	-3%	1%	13%	-2%	-9%	nt
COCCN=c1scc(-c2cccs2)n1/N=C(\C)c1ccco1	2.5µM*	12%	?	?	9.5µM*	?
COc1ccccc1N(C)S(=O)(=O)c1ccc(C(=O)NCC(C)C)cc1	1%	-6%	?	-1%	4%	-34%
Cn1cnnc1SCC(=O)Nc1sc2c(c1C#N)CCCCC2	11%	7%	?	10%	27µM*	-17%
OCC1CCCN(C(=S)NCCc2ccccc2)C1 (stereo unspecified)	?	?	?	3.2µM*	17µM*	?
COC(=O)c1sc(NC(=O)c2ccncc2)nc1C	12%	4%	11%	-2%	24µM*	nt
N=c1oc2cc(O)ccc2cc1C(=O)Nc1ccc(Cl)cc1	3.2µM*	?	?	2.2µM*	3µM*	nt
